# The supplement of paper PMC6555819
# How the values were obtained:
# Experiment in all cases: PBM binding z-score (relative to random genomic background probes); higher = stronger binding; sequences stand for … in GC…GCGATTGACAGCGTAGAATGAAGG
# [1] = test system: RARb homodimer (NR concentration 270 nM)
# Summary of the method: (§1)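 Binding z-scores were set against random background probes. The data came from custom Agilent 4×180K protein-binding microarrays carrying double-stranded probes with 34-nt variable regions, incubated 1 h with ligand-free nuclear receptor dimers. Partner-specific antibodies detected binding, and scanned fluorescence was regression-normalized.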
# [2] = test system: RARg:RXRa (NR concentration 270 nM, RXRa partner concentration 90 nM)
# Summary of the method: as §1
# [3] = test system: RARg homodimer (NR concentration 270 nM)
# Summary of the method: as §1
# [4] = test system: RXRa DBDmut IVT, anti-RXR (DBD mutation: RXRa K156A/R161A, NR concentration 90 nM)
# Summary of the method: as §1
# [5] = test system: RXRa homodimer (NR concentration 180 nM)
# Summary of the method: as §1
# [6] = test system: THRa:RXRa (NR concentration 90 nM, RXRa partner concentration 90 nM)
# Summary of the method: as §1
# [7] = test system: THRa homodimer (NR concentration 90 nM)
# Summary of the method: as §1
# [8] = test system: VDR homodimer (NR concentration 270 nM)
# Summary of the method: as §1
sequence,measurement,setting,value
ACTTTTAGTTGACTTAGGGCAACCGATACGACGC,PBM binding z-score,[1],1.37
same,PBM binding z-score,[2],1.1
same,PBM binding z-score,[3],1.22
same,PBM binding z-score,[4],1.12
same,PBM binding z-score,[5],0.756
same,PBM binding z-score,[6],1.64
same,PBM binding z-score,[7],0.763
same,PBM binding z-score,[8],0.282
ATCTCTAGGGAACAAGTTCAGTGAAAGAGAGGAC,PBM binding z-score,[1],1.49
same,PBM binding z-score,[2],0.977
same,PBM binding z-score,[3],1.13
same,PBM binding z-score,[4],0.71
same,PBM binding z-score,[5],0.649
same,PBM binding z-score,[6],0.823
same,PBM binding z-score,[7],0.263
same,PBM binding z-score,[8],2.43
CCGACTGGGGCAAAGGTTAACATACTCAGTACGA,PBM binding z-score,[1],2.4
same,PBM binding z-score,[2],4.1
same,PBM binding z-score,[3],2.03
same,PBM binding z-score,[4],0.365
same,PBM binding z-score,[5],3.89
same,PBM binding z-score,[6],2.19
same,PBM binding z-score,[7],-0.145
same,PBM binding z-score,[8],0.335
ATCTCTAGGTAAAGATAGTTCCGTGAATGCAAAT,PBM binding z-score,[1],-0.314
same,PBM binding z-score,[2],-0.154
same,PBM binding z-score,[3],0.427
same,PBM binding z-score,[4],-0.0164
same,PBM binding z-score,[5],0.0158
same,PBM binding z-score,[6],0.316
same,PBM binding z-score,[7],0.233
same,PBM binding z-score,[8],0.309
CGTCCAAGGTCATTGCTAGGTCAGTGAAAGCATT,PBM binding z-score,[1],4.96
same,PBM binding z-score,[2],7.64
same,PBM binding z-score,[3],6.66
same,PBM binding z-score,[4],4.51
same,PBM binding z-score,[5],5.45
same,PBM binding z-score,[6],4.38
same,PBM binding z-score,[7],3.31
same,PBM binding z-score,[8],4.55
TCTTGTACATCAATAGAGGTTAAGAAAGTGCGCT,PBM binding z-score,[1],1.31
same,PBM binding z-score,[2],0.893
same,PBM binding z-score,[3],0.714
same,PBM binding z-score,[4],1.08
same,PBM binding z-score,[5],1.46
same,PBM binding z-score,[6],1.52
same,PBM binding z-score,[7],-0.338
same,PBM binding z-score,[8],-0.116
ACAGACAGGTGAGTGAAGGTTACTCAGCTGGACG,PBM binding z-score,[1],0.978
same,PBM binding z-score,[2],0.724
same,PBM binding z-score,[3],0.906
same,PBM binding z-score,[4],-0.643
same,PBM binding z-score,[5],0.869
same,PBM binding z-score,[6],1.68
same,PBM binding z-score,[7],-0.671
same,PBM binding z-score,[8],-0.214
CCGACCGGGGCATAAGGTTACCATAAGCCAGCCC,PBM binding z-score,[1],2
same,PBM binding z-score,[2],2.18
same,PBM binding z-score,[3],1.62
same,PBM binding z-score,[4],-0.289
same,PBM binding z-score,[5],1.68
same,PBM binding z-score,[6],2.57
same,PBM binding z-score,[7],1.66
same,PBM binding z-score,[8],0.0101
CCGACTGGGGCACGGTTACCATAACGCACAGCCA,PBM binding z-score,[1],0.696
same,PBM binding z-score,[2],0.548
same,PBM binding z-score,[3],1.13
same,PBM binding z-score,[4],-1.14
same,PBM binding z-score,[5],0.163
same,PBM binding z-score,[6],-0.214
same,PBM binding z-score,[7],-0.521
same,PBM binding z-score,[8],-0.442
ATATGTAGGTTAACGGTCATTCAGGTTGGTTCGC,PBM binding z-score,[1],2.72
same,PBM binding z-score,[2],2.13
same,PBM binding z-score,[3],2
same,PBM binding z-score,[4],1.34
same,PBM binding z-score,[5],1.88
same,PBM binding z-score,[6],1.62
same,PBM binding z-score,[7],0.747
same,PBM binding z-score,[8],1.84
CCGACTAGGGCAAGGTTACCATAACGCACAGCCA,PBM binding z-score,[1],1.42
same,PBM binding z-score,[2],1.33
same,PBM binding z-score,[3],1.66
same,PBM binding z-score,[4],0.121
same,PBM binding z-score,[5],1.08
same,PBM binding z-score,[6],1.23
same,PBM binding z-score,[7],0.242
same,PBM binding z-score,[8],0.0806
ATCTCTAGGTATGACTCAGTTCAGTGAAGAACGC,PBM binding z-score,[1],0.676
same,PBM binding z-score,[2],0.285
same,PBM binding z-score,[3],0.329
same,PBM binding z-score,[4],0.685
same,PBM binding z-score,[5],0.0899
same,PBM binding z-score,[6],0.451
same,PBM binding z-score,[7],0.83
same,PBM binding z-score,[8],1.5
GCTTGTAGATCAAGGCTAAGAAAGACTAAGCTAA,PBM binding z-score,[1],-0.854
same,PBM binding z-score,[2],-0.533
same,PBM binding z-score,[3],-0.429
same,PBM binding z-score,[4],-0.427
same,PBM binding z-score,[5],-0.497
same,PBM binding z-score,[6],-0.5
same,PBM binding z-score,[7],-1.37
same,PBM binding z-score,[8],-0.708
ATACCAAGATGATCGTGAGGTCGTTGATACTAAC,PBM binding z-score,[1],1.17
same,PBM binding z-score,[2],0.596
same,PBM binding z-score,[3],0.434
same,PBM binding z-score,[4],0.473
same,PBM binding z-score,[5],0.929
same,PBM binding z-score,[6],2.39
same,PBM binding z-score,[7],1.81
same,PBM binding z-score,[8],2.77
TCTAGTTGGTCTCGGAGGTCACACACGACGGGTA,PBM binding z-score,[1],4.01
same,PBM binding z-score,[2],3.75
same,PBM binding z-score,[3],3.47
same,PBM binding z-score,[4],1.15
same,PBM binding z-score,[5],4.16
same,PBM binding z-score,[6],3.65
same,PBM binding z-score,[7],2.74
same,PBM binding z-score,[8],2.48
TCGAGTATGTTAGGGGCATTCAGAATGGCGTCGA,PBM binding z-score,[1],0.285
same,PBM binding z-score,[2],-0.134
same,PBM binding z-score,[3],-0.085
same,PBM binding z-score,[4],1.26
same,PBM binding z-score,[5],0.27
same,PBM binding z-score,[6],0.709
same,PBM binding z-score,[7],-0.0845
same,PBM binding z-score,[8],1.66
CATAGCAGGCCAGGGTCACTCAAGCATTTCGCTT,PBM binding z-score,[1],3.09
same,PBM binding z-score,[2],3.13
same,PBM binding z-score,[3],2.89
same,PBM binding z-score,[4],0.718
same,PBM binding z-score,[5],3.61
same,PBM binding z-score,[6],3.07
same,PBM binding z-score,[7],1.43
same,PBM binding z-score,[8],1.81
ACAGACAGGTGATGAAGGTAAGTCAGGCTATCAT,PBM binding z-score,[1],0.406
same,PBM binding z-score,[2],0.153
same,PBM binding z-score,[3],0.428
same,PBM binding z-score,[4],-0.263
same,PBM binding z-score,[5],0.248
same,PBM binding z-score,[6],0.617
same,PBM binding z-score,[7],-0.25
same,PBM binding z-score,[8],-0.186
TCATATAGGTAATACAGGTGACAGTCGGCATCTA,PBM binding z-score,[1],0.657
same,PBM binding z-score,[2],0.874
same,PBM binding z-score,[3],0.762
same,PBM binding z-score,[4],1.5
same,PBM binding z-score,[5],1.08
same,PBM binding z-score,[6],0.809
same,PBM binding z-score,[7],0.0912
same,PBM binding z-score,[8],-0.0475
TTACCAAGGTGAAAGCTCGTTGATGCACGCCTTG,PBM binding z-score,[1],0.13
same,PBM binding z-score,[2],0.342
same,PBM binding z-score,[3],0.28
same,PBM binding z-score,[4],-0.23
same,PBM binding z-score,[5],0.617
same,PBM binding z-score,[6],1.38
same,PBM binding z-score,[7],0.107
same,PBM binding z-score,[8],-0.644
ATCGAAAGGTCGAGGTGAGTATTGAGAAAGGGAA,PBM binding z-score,[1],3.11
same,PBM binding z-score,[2],4.2
same,PBM binding z-score,[3],3.88
same,PBM binding z-score,[4],0.619
same,PBM binding z-score,[5],4.12
same,PBM binding z-score,[6],2.93
same,PBM binding z-score,[7],0.768
same,PBM binding z-score,[8],0.377
TAGCCTAGGTCATGGGCCATTATACCACGCGAAC,PBM binding z-score,[1],3.25
same,PBM binding z-score,[2],4.27
same,PBM binding z-score,[3],4.52
same,PBM binding z-score,[4],0.45
same,PBM binding z-score,[5],3.75
same,PBM binding z-score,[6],3.17
same,PBM binding z-score,[7],1.37
same,PBM binding z-score,[8],0.862
TGAATGAGGTTAAAAGATCAGGGAACGTTGCAAA,PBM binding z-score,[1],0.578
same,PBM binding z-score,[2],2.56
same,PBM binding z-score,[3],1.18
same,PBM binding z-score,[4],0.605
same,PBM binding z-score,[5],2.79
same,PBM binding z-score,[6],1.83
same,PBM binding z-score,[7],-0.00624
same,PBM binding z-score,[8],0.327
GGAACGAGGGCATTCGCGTTGATAGCATGGCGAT,PBM binding z-score,[1],0.582
same,PBM binding z-score,[2],0.978
same,PBM binding z-score,[3],1.21
same,PBM binding z-score,[4],2.75
same,PBM binding z-score,[5],0.746
same,PBM binding z-score,[6],1.08
same,PBM binding z-score,[7],-0.426
same,PBM binding z-score,[8],1.79
AGTCAAAGTTCAGGACGAGGTAACGGAAAGCACG,PBM binding z-score,[1],3.17
same,PBM binding z-score,[2],4.69
same,PBM binding z-score,[3],4.86
same,PBM binding z-score,[4],2.73
same,PBM binding z-score,[5],2.96
same,PBM binding z-score,[6],3.79
same,PBM binding z-score,[7],1.74
same,PBM binding z-score,[8],1.79
CGTCCAAGGTCAGCAGGTCAGTTAAAGCGACGTG,PBM binding z-score,[1],5.1
same,PBM binding z-score,[2],6.48
same,PBM binding z-score,[3],7.2
same,PBM binding z-score,[4],2.34
same,PBM binding z-score,[5],5.18
same,PBM binding z-score,[6],4.27
same,PBM binding z-score,[7],2.96
same,PBM binding z-score,[8],1.71
CAAACTATGTCACGAAAGGTCAAAGTCGAATGAC,PBM binding z-score,[1],5.15
same,PBM binding z-score,[2],6.02
same,PBM binding z-score,[3],5.58
same,PBM binding z-score,[4],1.55
same,PBM binding z-score,[5],6.73
same,PBM binding z-score,[6],4.49
same,PBM binding z-score,[7],1.4
same,PBM binding z-score,[8],2.8
TCTCAGAGGACACGAAGGTCAGAGCTTTCCAGAG,PBM binding z-score,[1],3.88
same,PBM binding z-score,[2],3.73
same,PBM binding z-score,[3],4.66
same,PBM binding z-score,[4],1.38
same,PBM binding z-score,[5],1.97
same,PBM binding z-score,[6],2.79
same,PBM binding z-score,[7],0.738
same,PBM binding z-score,[8],1.62
